From the supplement of paper PMC4466140

The binders below were run against CaNbp2 (assay: SPOT peptide array binding signal intensity (averaged, normalized) (arbitrary units (background-subtracted, floor 0; scale differs between SH3 domains)); higher = stronger binding of the SH3 domain to the peptide).
Summary of the method: (§1)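 Detection of bound protein relied on anti-GST antibody, an HRP anti-mouse secondary and luminol, with imaging and quantification in Genespotter. The bound protein was GST-fused SH3 domains from four yeast species, incubated at 10 μg/ml overnight at 4°C in TBS-based blocking buffer on cellulose membranes carrying synthetic 15-mer peptides with cysteines replaced by serines. Binding signal is normalized, background-subtracted spot intensity averaged over replicates, in arbitrary units that differ between domains.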

| Binder | SPOT peptide array binding signal intensity |
| --- | --- |
| QPWTDQFEKLEKEVS | 23 |

These binders were tested against CaRvs167 in the same assay as above.
Summary of the method: as §1

| Binder | SPOT peptide array binding signal intensity |
| --- | --- |
| QPWTDQFEKLEKEVS | 1.33 |

The binders below were run against CaRvs167-3 in the same assay as above.
Summary of the method: as §1

| Binder | SPOT peptide array binding signal intensity |
| --- | --- |
| QPWTDQFEKLEKEVS | 0.5 |

The binders below were run against CaSho1 in the same assay as above.
Summary of the method: as §1

| Binder | SPOT peptide array binding signal intensity |
| --- | --- |
| QPWTDQFEKLEKEVS | ≤ 0 |

The binders below were run against CaSla1-D1-D2 in the same assay as above.
Summary of the method: as §1

| Binder | SPOT peptide array binding signal intensity |
| --- | --- |
| QPWTDQFEKLEKEVS | ≤ 0 |

These binders were tested against CaSla1-D3 in the same assay as above.
Summary of the method: as §1

| Binder | SPOT peptide array binding signal intensity |
| --- | --- |
| QPWTDQFEKLEKEVS | ≤ 0 |

These binders were tested against ScAbp1 in the same assay as above.
Summary of the method: as §1

| Binder | SPOT peptide array binding signal intensity |
| --- | --- |
| QPWTDQFEKLEKEVS | 1 |

What follows are binders tested against ScBbc1 in the same assay as above.
Summary of the method: as §1

| Binder | SPOT peptide array binding signal intensity |
| --- | --- |
| QPWTDQFEKLEKEVS | 4.75 |

What follows are binders tested against ScBem1-D1 in the same assay as above.
Summary of the method: as §1

| Binder | SPOT peptide array binding signal intensity |
| --- | --- |
| QPWTDQFEKLEKEVS | ≤ 0 |

Each binder was assayed against ScBzz1-D1 in the same assay as above.
Summary of the method: as §1

| Binder | SPOT peptide array binding signal intensity |
| --- | --- |
| QPWTDQFEKLEKEVS | 21 |

These binders were tested against ScBzz1-D2 in the same assay as above.
Summary of the method: as §1

| Binder | SPOT peptide array binding signal intensity |
| --- | --- |
| QPWTDQFEKLEKEVS | 11 |

These binders were tested against ScCyk3 in the same assay as above.
Summary of the method: as §1

| Binder | SPOT peptide array binding signal intensity |
| --- | --- |
| QPWTDQFEKLEKEVS | ≤ 0 |

These binders were tested against ScFus1 in the same assay as above.
Summary of the method: as §1

| Binder | SPOT peptide array binding signal intensity |
| --- | --- |
| QPWTDQFEKLEKEVS | ≤ 0 |

These binders were tested against ScHof1 in the same assay as above.
Summary of the method: as §1

| Binder | SPOT peptide array binding signal intensity |
| --- | --- |
| QPWTDQFEKLEKEVS | ≤ 0 |

These binders were tested against ScHse1 in the same assay as above.
Summary of the method: as §1

| Binder | SPOT peptide array binding signal intensity |
| --- | --- |
| QPWTDQFEKLEKEVS | 67 |

These binders were tested against ScLsb1 in the same assay as above.
Summary of the method: as §1

| Binder | SPOT peptide array binding signal intensity |
| --- | --- |
| QPWTDQFEKLEKEVS | ≤ 0 |

The binders below were run against ScLsb2 in the same assay as above.
Summary of the method: as §1

| Binder | SPOT peptide array binding signal intensity |
| --- | --- |
| QPWTDQFEKLEKEVS | ≤ 0 |

Each binder was assayed against ScLsb3 in the same assay as above.
Summary of the method: as §1

| Binder | SPOT peptide array binding signal intensity |
| --- | --- |
| QPWTDQFEKLEKEVS | ≤ 0 |

The binders below were run against ScLsb4 in the same assay as above.
Summary of the method: as §1

| Binder | SPOT peptide array binding signal intensity |
| --- | --- |
| QPWTDQFEKLEKEVS | 3 |

The binders below were run against ScMyo3 in the same assay as above.
Summary of the method: as §1

| Binder | SPOT peptide array binding signal intensity |
| --- | --- |
| QPWTDQFEKLEKEVS | 0.5 |

These binders were tested against ScMyo5 in the same assay as above.
Summary of the method: as §1

| Binder | SPOT peptide array binding signal intensity |
| --- | --- |
| QPWTDQFEKLEKEVS | 0.75 |

Each binder was assayed against ScNbp2 in the same assay as above.
Summary of the method: as §1

| Binder | SPOT peptide array binding signal intensity |
| --- | --- |
| QPWTDQFEKLEKEVS | ≤ 0 |

The binders below were run against ScPex13 in the same assay as above.
Summary of the method: as §1

| Binder | SPOT peptide array binding signal intensity |
| --- | --- |
| QPWTDQFEKLEKEVS | 181 |

Each binder was assayed against ScRvs167 in the same assay as above.
Summary of the method: as §1

| Binder | SPOT peptide array binding signal intensity |
| --- | --- |
| QPWTDQFEKLEKEVS | 1 |

The binders below were run against ScSho1 in the same assay as above.
Summary of the method: as §1

| Binder | SPOT peptide array binding signal intensity |
| --- | --- |
| QPWTDQFEKLEKEVS | ≤ 0 |

What follows are binders tested against ScSla1-D1-D2 in the same assay as above.
Summary of the method: as §1

| Binder | SPOT peptide array binding signal intensity |
| --- | --- |
| QPWTDQFEKLEKEVS | ≤ 0 |

Each binder was assayed against ScSla1-D3 in the same assay as above.
Summary of the method: as §1

| Binder | SPOT peptide array binding signal intensity |
| --- | --- |
| QPWTDQFEKLEKEVS | 16.2 |

What follows are binders tested against SpAbp1-D1 in the same assay as above.
Summary of the method: as §1

| Binder | SPOT peptide array binding signal intensity |
| --- | --- |
| QPWTDQFEKLEKEVS | ≤ 0 |

The binders below were run against SpBbc1 in the same assay as above.
Summary of the method: as §1

| Binder | SPOT peptide array binding signal intensity |
| --- | --- |
| QPWTDQFEKLEKEVS | 1.5 |

These binders were tested against SpBzz1-D1 in the same assay as above.
Summary of the method: as §1

| Binder | SPOT peptide array binding signal intensity |
| --- | --- |
| QPWTDQFEKLEKEVS | ≤ 0 |

The binders below were run against SpBzz1-D2 in the same assay as above.
Summary of the method: as §1

| Binder | SPOT peptide array binding signal intensity |
| --- | --- |
| QPWTDQFEKLEKEVS | ≤ 0 |

The binders below were run against SpCyk3 in the same assay as above.
Summary of the method: as §1

| Binder | SPOT peptide array binding signal intensity |
| --- | --- |
| QPWTDQFEKLEKEVS | ≤ 0 |

The binders below were run against SpHof1 in the same assay as above.
Summary of the method: as §1

| Binder | SPOT peptide array binding signal intensity |
| --- | --- |
| QPWTDQFEKLEKEVS | ≤ 0 |

What follows are binders tested against SpHof1-2 in the same assay as above.
Summary of the method: as §1

| Binder | SPOT peptide array binding signal intensity |
| --- | --- |
| QPWTDQFEKLEKEVS | ≤ 0 |

The binders below were run against SpHof1-3 in the same assay as above.
Summary of the method: as §1

| Binder | SPOT peptide array binding signal intensity |
| --- | --- |
| QPWTDQFEKLEKEVS | ≤ 0 |

Each binder was assayed against SpHse1 in the same assay as above.
Summary of the method: as §1

| Binder | SPOT peptide array binding signal intensity |
| --- | --- |
| QPWTDQFEKLEKEVS | 15.5 |

These binders were tested against SpLsb1 in the same assay as above.
Summary of the method: as §1

| Binder | SPOT peptide array binding signal intensity |
| --- | --- |
| QPWTDQFEKLEKEVS | ≤ 0 |

What follows are binders tested against SpLsb4 in the same assay as above.
Summary of the method: as §1

| Binder | SPOT peptide array binding signal intensity |
| --- | --- |
| QPWTDQFEKLEKEVS | ≤ 0 |

These binders were tested against SpMyo1 in the same assay as above.
Summary of the method: as §1

| Binder | SPOT peptide array binding signal intensity |
| --- | --- |
| QPWTDQFEKLEKEVS | ≤ 0 |

These binders were tested against SpNbp2 in the same assay as above.
Summary of the method: as §1

| Binder | SPOT peptide array binding signal intensity |
| --- | --- |
| QPWTDQFEKLEKEVS | ≤ 0 |

The binders below were run against SpPex13 in the same assay as above.
Summary of the method: as §1

| Binder | SPOT peptide array binding signal intensity |
| --- | --- |
| QPWTDQFEKLEKEVS | ≤ 0 |

These binders were tested against SpRvs167 in the same assay as above.
Summary of the method: as §1

| Binder | SPOT peptide array binding signal intensity |
| --- | --- |
| QPWTDQFEKLEKEVS | ≤ 0 |

The binders below were run against SpSla1-D1-D2 in the same assay as above.
Summary of the method: as §1

| Binder | SPOT peptide array binding signal intensity |
| --- | --- |
| QPWTDQFEKLEKEVS | 3 |

The binders below were run against SpSla1-D3 in the same assay as above.
Summary of the method: as §1

| Binder | SPOT peptide array binding signal intensity |
| --- | --- |
| QPWTDQFEKLEKEVS | ≤ 0 |
